PubChem BioAssay AID1779 (Sanford-Burnham Center for Chemical Genomics, 2009)
Screen size: about 290,000 compounds; about 160 (0.055%) were called active. Only a selection was taken, and actives are over-represented in it overall. Values without a mark were called inactive. Cut-off read from the data, not from the text of the source: active = inhibition above about 50%; inactive = the rest.

Target: Tyrosine-protein phosphatase non-receptor type 22 (Homo sapiens) (UniProt Q9Y2R2)
Experiment: PTPN22 lymphoid phosphatase activity blockers – biochemical, fluorescence intensity, uHTS (AID 1779);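 note: plate controls were vehicle with enzyme for no effect and no enzyme for full effect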
Conditions: recombinant LYP phosphatase, at 11.5 µM, stronger effect = higher value

Sequence of Tyrosine-protein phosphatase non-receptor type 22 (Homo sapiens) (Q9Y2R2 whole entry, looked up): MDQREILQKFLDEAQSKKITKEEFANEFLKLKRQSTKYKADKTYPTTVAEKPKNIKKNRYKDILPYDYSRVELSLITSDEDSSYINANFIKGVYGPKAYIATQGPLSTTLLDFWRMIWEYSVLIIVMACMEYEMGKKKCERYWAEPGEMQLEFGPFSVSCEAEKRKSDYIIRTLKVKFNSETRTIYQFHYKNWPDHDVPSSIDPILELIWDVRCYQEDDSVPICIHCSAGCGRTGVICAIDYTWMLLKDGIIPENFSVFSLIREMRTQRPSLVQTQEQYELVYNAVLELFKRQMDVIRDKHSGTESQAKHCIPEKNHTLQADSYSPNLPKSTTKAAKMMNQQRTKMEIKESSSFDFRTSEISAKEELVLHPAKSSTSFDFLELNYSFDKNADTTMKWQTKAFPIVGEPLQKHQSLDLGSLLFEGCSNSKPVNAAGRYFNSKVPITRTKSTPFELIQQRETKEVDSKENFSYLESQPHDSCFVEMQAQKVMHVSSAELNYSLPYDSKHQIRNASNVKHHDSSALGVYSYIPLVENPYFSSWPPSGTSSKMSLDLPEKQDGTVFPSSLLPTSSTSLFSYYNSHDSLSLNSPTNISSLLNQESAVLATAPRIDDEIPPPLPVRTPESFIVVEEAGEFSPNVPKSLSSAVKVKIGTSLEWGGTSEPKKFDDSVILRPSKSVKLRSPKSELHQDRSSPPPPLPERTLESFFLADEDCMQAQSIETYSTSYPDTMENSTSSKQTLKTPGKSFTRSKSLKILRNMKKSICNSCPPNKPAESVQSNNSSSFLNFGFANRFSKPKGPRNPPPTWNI

Compound | inhibition
N/C(=N\N=C\c1ccco1)SC1CC(=O)N(c2ccccc2)C1=O (centres undefined) | -2.9%
O=C(NCc1ccccc1)c1ccc2ccccc2n1 | -6.3%
Cc1nnc(C)n1/N=C/c1ccccc1 | -11%
CC(C)C(OC(=O)c1cc2occc2n1C)C(=O)NCc1ccc2c(c1)OCO2 (centres undefined) | 3.8%
CC(=O)N1c2c(cc(Br)cc2S(=O)(=O)N2CCCCC2)CC1C (centres undefined) | -0.1%
Cc1[nH]c2ccccc2c1N=Nc1c(C)n(C)n(-c2ccccc2)c1=O | 94.5% (active)
CC(C)=NOCc1ccc(-c2cn([C@@H]3COC[C@H]3O)nn2)cc1 | -2.9%
CC(C)Cc1nc(S(=O)(=O)c2ccc(Cl)cc2)c(N2CCOCC2)o1 | 81.8% (active)
COC(=O)C1=NN(C(=O)c2cccc(Cl)c2)C(O)(C(C)(C)C)C1 (centres undefined) | 65.7% (active)
Cc1ccc(OCC(O)CNS(=O)(=O)c2ccccc2C(=O)O)cc1 (centres undefined) | -4.9%
COc1ccc(CNC(=O)Cc2ccc(NC(=O)C3=C(C)OCCS3)cc2)cc1 | -1.9%
CS(=O)(=O)N1CCN(C(=O)c2ccncc2)CC1 | -7.1%
Cc1ccc(CNC(=O)CN2CCN(c3ccc(F)cc3)CC2)cc1 | 1.2%
Clc1ccccc1CNCC1CCCO1 (centres undefined) | -13.9%
COc1ccccc1NC(=O)CSc1nnc(Cc2cccn2C)n1-c1ccc(F)cc1 | 1.1%
C=CCc1cccc2cc(C(=O)Nc3ccc(S(=O)(=O)Nc4nnc(CC)s4)cc3)c(=O)oc12 | 71.3% (active)
Cc1ccccc1NS(=O)(=O)c1cc(S(C)(=O)=O)ccc1Cl | -0.4%
CCN1C(=O)C(CC(=O)Nc2ccc(OC)cc2)N(CCN2CCOCC2)C1=S (centres undefined) | -9.2%
C=CCOc1ccc2cccc(/C=N/NC(=O)c3cc4cc([N+](=O)[O-])ccc4s3)c2c1 | -4.5%
COC(=O)c1ccc2c(c1)NC(=O)C(N1CCCCC1)S2 (centres undefined) | 1%
CC(C)n1c(C(=O)OCC(=O)NCc2ccc3c(c2)OCO3)cc2occc21 | 59.5% (active)
COc1ccc(C(=O)Nc2ccc(Cl)cc2C(=O)NCc2ccco2)cc1OC | 0.7%
CCCCC(CC)C(=O)NCc1ccc(F)cc1 (centres undefined) | -9.2%
NC(=O)CC(NC(=O)Cc1ccc(Br)cc1)c1ccc(NC2CCC2)c([N+](=O)[O-])c1 (centres undefined) | -1.3%

Compound | inhibition
Cc1cc(NC(=O)c2cc(-c3ccc(C)s3)nc3ccccc23)no1 | -4.3%
O=C1C2C(C(=O)N1/N=C/c1cccc([N+](=O)[O-])c1)C1C=CC2C12CC2 (centres undefined) | 51.6% (active)
COc1cc2c(C(=O)Nc3ccccc3F)cn(C)c(=O)c2cc1OC | -10.5%
Cc1nn(Cc2ccc(Cl)cc2)c(C)c1NC(=O)CSc1n[nH]c(C)c1[N+](=O)[O-] | -3.2%
COc1ccccc1N1CCN(C(=O)C2CCN(C(=O)c3ccccc3Cl)CC2)CC1 | 69.4% (active)
O=C(O)C1Nc2c(cccc2C(F)(F)F)C2C=CCC12 (centres undefined) | -2.1%
Cc1cccc(NC(=O)CN2CCOCC2)c1C | -9.5%
CCN(CCO)Cc1csc2ccc(Br)cc12 | -8.6%
O=C(COc1ccc(S(=O)(=O)N2CCOCC2)cc1Cl)NCC1CCCO1 (centres undefined) | -12%
COCCCNc1nc2c(-c3ccc(C)cc3)nnn2c2ccccc12 | -6.1%
CCOC(=O)C(C(C)C)C(N)Cc1ccc(F)cc1 (centres undefined) | -7.7%
O=C(CCN1C(=O)c2ccccc2C1=O)NCc1ccco1 | -4.2%
COc1ccc(CNC(=O)c2cc(-c3cc(C)ccc3O)n[nH]2)cc1 | -3.7%
O=C(CS(=O)CC(=O)Nc1ccc(Cl)cc1)NCC1OCCc2ccccc21 (centres undefined) | 52.3% (active)
COc1cc2c(cc1OC)C(C(=O)N1CCCCC1)C(c1ccccc1F)N(C)C2=O (centres undefined) | 64.6% (active)
CCCCCOc1ccc(Cl)cc1CN1CCOCC1 | -8.9%
COc1cccc(CNC(=O)c2csc3c2CCCC3)c1 | -8.1%
O=C(O)c1cccc(-n2cccc2/C=C2/NC(=O)N(c3cccc(Cl)c3)C2=O)c1 | 0.3%
CCOC(=O)c1c(-c2cccc3ccccc23)csc1NC(=O)C1C2CCC(O2)C1C(=O)O (centres undefined) | 4.2%
COc1ccc2[nH]c(=O)c(CN(c3ccccc3OC)S(=O)(=O)c3ccccc3)cc2c1 | -5.9%
O=C(CCN1C(=O)c2ccccc2S1(=O)=O)Nc1ccccc1O | -0.2%
COC(=O)CCCC1=CC2=C(c3ccccc3)C(=O)C(C)(OC(=O)C3CCCC3)C(=O)C2=CN1CCN1CCOCC1 (centres undefined) | -3.1%
Nc1nc(NCCN2CCOCC2)nc(NCc2ccccc2)c1[N+](=O)[O-] | -6%
Cc1ccc2[nH]c(=O)cc(C(=O)OCC(=O)c3ccccc3)c2c1 | 70.6% (active)

Compound | inhibition
CCOC(=O)c1ccc(N2C(=O)C3C(/C=C/c4ccccc4)OC4(C(=O)c5ccccc5C4=O)C3C2=O)cc1 (centres undefined) | 7.3%
Fc1ccc(-c2csc(=S)[nH]2)cc1 | -2%
Cc1nn(C(C)C(=O)NCCCN2CCCCCC2)c(=O)c2c1sc1ccccc12 (centres undefined) | -12.7%
COc1ccc([N+](=O)[O-])cc1NC(=S)NC(NC(=O)C(c1ccccc1)c1ccccc1)C(Cl)(Cl)Cl (centres undefined) | 8%
CC1Cc2ccccc2N1CC(=O)Nc1ccc(S(N)(=O)=O)cc1 (centres undefined) | -7.9%
Cc1cc2c(c(SCC(=O)NCc3ccc(Cl)cc3)n1)C(=O)OC2 | -1.3%
COc1ccc(N2C(=O)CC(NC34CC5CC(CC(C5)C3)C4)C2=O)c(OC)c1 (centres undefined) | -6.7%
COc1ccc(C(=O)n2ncc(C#N)c2N)cc1 | -0.2%
O=c1c(-c2ccccc2)c(O)c2c(n1-c1ccccc1)CCCC2 | 66.2% (active)
O=C(Cn1c(=O)n(-c2cccc(C(F)(F)F)c2)c(=O)c2sccc21)NCC1CCCO1 (centres undefined) | -9.3%
CCCS(=O)(=O)N1CCc2ccc(NC(=O)C3CCCO3)cc2C1 (centres undefined) | -11.2%
CC1Sc2ccc(S(=O)(=O)CCC(=O)NC3CCCC(C)C3C)cc2NC1=O (centres undefined) | -6.7%
CC(=O)N1CCN(c2ccc(NC(=O)c3ccc(OCc4ccccc4)cc3)cc2)CC1 | -3.8%
CC(OC(=O)c1ccc(NS(=O)(=O)c2ccc3[nH]c(=O)[nH]c3c2)cc1)C(N)=O (centres undefined) | -4.3%
CCSc1nnc(NC(=O)C2CCCCC2)s1 | -4.2%
CCCNC(=O)c1ccccc1N1CCN(CCCCN2C(=O)C3CCCCN3C2=O)CC1 (centres undefined) | -16.7%
O=C(Nc1ccc(Cl)cc1)c1ccc(OC2CSC2)cc1 | 67.9% (active)
CCC(=O)N1CCc2nc(-c3ccccc3)sc2C1 | -5.1%
O=C(NNC(=O)c1ccccc1)C(=O)N1CCCCC1 | 2.5%
Cc1ccccc1NC(=S)NC(NC(=O)c1ccccc1C)C(Cl)(Cl)Cl (centres undefined) | -5.7%
CC(=O)Nc1ccc(NC(=O)C2C3C=CC(C3)C2C(=O)O)cc1 (centres undefined) | -6.4%
Cc1cccc(N2CCN(C(=O)c3ccc(Cl)c(NC4=NC5CS(=O)(=O)CC5S4)c3)CC2C)c1 (centres undefined) | -0.7%
COc1cccc(OC)c1C(=O)Nc1cccc(-c2ccc3nncn3n2)c1 | -6.9%
O=C(NC(=S)Nc1ccc(CN2CCOCC2)cc1)c1ccc(-c2ccc(Br)cc2)o1 | -14.4%

Compound | inhibition
O=C(c1ccncc1)N1CCN(C(=O)c2ccncc2)CC1 | 67% (active)
c1coc(C2Nc3cccc4cccc(c34)N2)c1 | 18.4%
CCn1cc(CNC(=O)c2cc([N+](=O)[O-])c(C)c([N+](=O)[O-])c2)cn1 | 55.6% (active)
CCNc1nc(N)nc(-c2cc(Cl)ccc2OC)n1 | -2.6%
CCc1ccc(NC(=O)CS(=O)CC(=O)NCC2OCCc3ccccc32)cc1 (centres undefined) | -6.3%
CCOc1ccc(N(CC(=O)NC(C)C)C(=O)CCC(=O)Nc2ccccn2)cc1 | 2.9%
Cc1c(C(=O)O)sc2nc(/C=C/c3cccc(O)c3)[nH]c(=O)c12 | -5.3%
CSCC[C@H](NC(=O)Nc1cccc(Br)c1)C(=O)O | -3.3%
CC(=O)N1CCCN(Cc2cn(-c3cccc(C)c3)nc2-c2cccc(F)c2)CC1 | -2.6%
Cc1nnc(SCC(=O)NC(=O)Nc2ccc3c(c2)OCCO3)n1N | -13%
C/C(=N\NC(=O)c1c(-c2ccccc2Cl)noc1C)c1cccc(NC(=O)C(C)C)c1 | 77.1% (active)
C/C(=N\NC(=O)C(=O)Nc1cccc(Cl)c1C)c1ccncc1 | -8%
COc1cc(/C=N/n2c(-c3ccccc3)n[nH]c2=S)cc(OC)c1OC | -1.8%
CCn1cc(Br)c(C(=O)NC(=S)Nc2ccc(C(=O)OC)cc2)n1 | 65.2% (active)
CCOC(=O)C(C(=O)NCC1CCCO1)C1CCCCC1 (centres undefined) | -4.2%
COCCNC(=O)c1ccc2c(Cl)c3c(nc2c1)CCC3 | -7.1%
O=C(O)CCCNc1cc(N2CCN(C(=O)c3ccco3)CC2)c2noc3c2c1C(=O)c1ccccc1-3 | 2.4%
O=C1NC(c2ccc(Br)cc2)=N/C1=C/c1ccco1 | 9.9%
COc1cc(SC#N)ccc1N=Cc1c(C)[nH]n(-c2ccc(C)cc2C)c1=O | -3.1%
COC(=O)N/N=C(\C)c1ccc2ccccc2c1OC(F)F | 68% (active)
O=C(CSc1ccc2c(c1)OCCO2)Nc1ccc(Cl)cn1 | -8.6%
O=C(N=C1SC2CS(=O)(=O)CC2N1Cc1ccccc1Cl)C1CC1 (centres undefined) | -11.3%
